Test results reported in PubChem BioAssay (Tox21).
Inconclusive results are not listed. The source made the active and inactive calls. Unless noted, calls follow the shape of the dose curve; as a rule, active = well fitted curve in the direction sought with a large enough effect in the repeat runs; inconclusive = weak or mixed curves; inactive = no such curve, though single readings can be large; an effect the other way counts as inactive or inconclusive.

How the values were obtained:
[1] = qHTS assay for small molecule agonists of the p53 signaling pathway (AID 651631; calls by dose curve; also: nearly all actives have a fitted effect of over 15% in size; also: potency is read from the fitted curve at half-maximal effect)
In short: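 HCT-116 p53RE-bla reporter line, 16 h compound treatment at 37 °C, then fluorescence after 2 h with B/G FRET substrate.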

[2] = qHTS assay for small molecules that induce genotoxicity in human embryonic kidney cells expressing luciferase-tagged ATAD5 (AID 651632); also: nearly all actives have a fitted effect of over 15% in size; also: potency is read from the fitted curve at half-maximal effect
In short: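 Concentration-response screen for ATAD5 upregulation in HEK293T luciferase reporter cells; 16 hr treatment at 37C, then luminescence after 30 min with Amplite at room temperature.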

[3] = qHTS assay for small molecule agonists of the p53 signaling pathway - cell viability (AID 651633; calls by dose curve;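 also: p53RE-bla HCT reporter cells with a stable beta-lactamase p53 reporter; nearly all actives have a fitted effect of over 30% in size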)
In short: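 p53RE-bla cells were treated with compound for 16 hours at 37 C. Cytotoxicity was then measured as CellTiter-Glo luminescence after 30 min at room temperature.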

[4] = qHTS assay for small molecule disruptors of the mitochondrial membrane potential - cell viability (AID 720634; calls by dose curve; also: nearly all actives have a fitted effect of over 20% in size; also: potency is read from the fitted curve at half-maximal effect)
In short: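 In this qHTS format, HepG2 cells plated overnight were pinned with compound, incubated 1 hr, and assayed for ATP luminescence with CellTiter-Glo after m-MPI dye addition.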

[5] = qHTS assay for small molecule disruptors of the mitochondrial membrane potential (AID 720635); also: potency is read from the fitted curve at half-maximal effect
In short: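 HepG2 cells exposed to compound 1 hr at 37C, then Mito-MPS dye 30 min. Ratio read of aggregate (540/590 nm) versus monomer (490/535 nm) fluorescence.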

[6] = qHTS assay to test for compound auto fluorescence at 590 nm (red) in HepG2 cells (AID 720674)
In short: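 HepG2 cells, 2,000 per well in MEM with 10% FBS, attached overnight at 37 C, then got 23 nL compound or DMSO. After 1 hr at 37 C, 5% CO2, red fluorescence was read at 540/590 nm against Rose Bengal sodium as reference.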

[7] = qHTS assay to test for compound auto fluorescence at 535 nm (green) in HepG2 cells (AID 720675)
[8] = qHTS assay to test for compound auto fluorescence at 460 nm (blue) in HEK293 cells (AID 720678)
In short: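 Blue-channel (Ex/Em 405/460 nm) intensity measured in HEK293 cultures after overnight compound exposure at 37C; signal expressed relative to triamterene. Cells plated 2,000 per well in 10% dialyzed FBS medium and allowed 4-5 hr to attach.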

[9] = qHTS assay to test for compound auto fluorescence at 590 nm (red) in HEK293 cells (AID 720679)
In short: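 Red-channel autofluorescence (Ex/Em 540/590 nm; Rose Bengal sodium reference) was measured after overnight 37C, 5% CO2 exposure of attached HEK293 cells, 2,000 per well in medium with 10% dialyzed FBS.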

[10] = qHTS assay to test for compound auto fluorescence at 535 nm (green) in HEK293 cells (AID 720680)
[11] = qHTS assay to test for compound auto fluorescence at 460 nm (blue) in HEK293 cell free culture (AID 720681)
In short: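 Compounds were added to cell-free DMEM with 10% FBS and fluorescence read directly. The blue channel used 405 nm excitation and 460 nm emission, with triamterene as the reference fluorophore.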

[12] = qHTS assay to test for compound auto fluorescence at 535 nm (green) in HEK293 cell free culture (AID 720682)
In short: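 Steps: dispense DMEM/10% FBS into empty wells; pin in compound or DMSO; measure fluorescence at 485/535 nm. Values are fluorescein equivalents.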

[13] = qHTS assay to test for compound auto fluorescence at 590 nm (red) in HEK293 cell free culture (AID 720683)
In short: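 Cell-free wells of DMEM with 10% FBS received compound, and intrinsic fluorescence was read at excitation/emission 540/590 nm. Values expressed as equivalence to Rose Bengal sodium.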

[14] = qHTS assay to test for compound auto fluorescence at 590 nm (red) in HepG2 cell free culture (AID 720684)
In short: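 Auto fluorescence equivalency versus Rose Bengal sodium, red channel Ex/Em 540/590 nm; compounds in cell-free MEM/10% FBS; DMSO vehicle control.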

[15] = qHTS assay to test for compound auto fluorescence at 460 nm (blue) in HepG2 cell free culture (AID 720685)
In short: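 Cell-free plates of MEM plus 10% FBS received 23 nL compound or DMSO vehicle; blue-channel (405/460 nm) intensity scored against triamterene as reference fluorophore.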

[16] = qHTS assay to test for compound auto fluorescence at 535 nm (green) in HepG2 cell free culture (AID 720686)
[17] = qHTS assay to test for compound auto fluorescence at 460 nm (blue) in HepG2 cells (AID 720687)
In short: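 HepG2 cells in MEM with 10% FBS, attached overnight at 37 C, were exposed to compound or DMSO for 1 hr at 37 C, 5% CO2. Blue fluorescence was read at 405/460 nm, with triamterene as reference fluorophore.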

[18] = molecular target: Glucocorticoid receptor (Homo sapiens) (UniProt P04150); assay: qHTS assay to identify small molecule agonists of the glucocorticoid receptor (GR) signaling pathway (AID 720691; active = well fitted activation curve with a large enough effect in the signal ratio in the repeat runs, not every such curve was filed as active; the % refers to the signal ratio; also: potency is read from the fitted curve at half-maximal effect); conditions: GR-bla HeLa, beta-lactamase reporter ratio, 18 h; activation: at 62.4 µM (top of the series)
In short: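 Measures GR pathway activation through a GRE-beta-lactamase reporter stably integrated in HeLa cells, with 18 h compound treatment at 37 C and fluorescence detection using a FRET substrate.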

[19] = molecular target: Glucocorticoid receptor (Homo sapiens) (UniProt P04150); assay: qHTS assay to identify small molecule antagonists of the glucocorticoid receptor (GR) signaling pathway (AID 720692; active = well fitted inhibition curve with a large enough effect in the signal ratio in the repeat runs, not every such curve was filed as active; the % refers to the signal ratio; also: potency is read from the fitted curve at half-maximal effect)
In short: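 Tox21 10K library screened in concentration-response for blockade of dexamethasone (5 nM final)-induced GRE-bla reporter activity in HeLa cells; 18 h treatment, fluorescence read.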

[20] = qHTS assay for small molecules that induce genotoxicity in human embryonic kidney cells expressing luciferase-tagged ATAD5 - cell viability (AID 651634; calls by dose curve; also: nearly all actives have a fitted effect of over 25% in size)
In short: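 15.5 hr compound or vehicle exposure of HEK293T cells expressing luciferase-tagged ATAD5 at 37C; live-cell protease activity is read by fluorescence after 30 min of CellTiter-Fluor.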

Measured: Potency

Chain of Glucocorticoid receptor (Homo sapiens) (P04150 whole entry, looked up): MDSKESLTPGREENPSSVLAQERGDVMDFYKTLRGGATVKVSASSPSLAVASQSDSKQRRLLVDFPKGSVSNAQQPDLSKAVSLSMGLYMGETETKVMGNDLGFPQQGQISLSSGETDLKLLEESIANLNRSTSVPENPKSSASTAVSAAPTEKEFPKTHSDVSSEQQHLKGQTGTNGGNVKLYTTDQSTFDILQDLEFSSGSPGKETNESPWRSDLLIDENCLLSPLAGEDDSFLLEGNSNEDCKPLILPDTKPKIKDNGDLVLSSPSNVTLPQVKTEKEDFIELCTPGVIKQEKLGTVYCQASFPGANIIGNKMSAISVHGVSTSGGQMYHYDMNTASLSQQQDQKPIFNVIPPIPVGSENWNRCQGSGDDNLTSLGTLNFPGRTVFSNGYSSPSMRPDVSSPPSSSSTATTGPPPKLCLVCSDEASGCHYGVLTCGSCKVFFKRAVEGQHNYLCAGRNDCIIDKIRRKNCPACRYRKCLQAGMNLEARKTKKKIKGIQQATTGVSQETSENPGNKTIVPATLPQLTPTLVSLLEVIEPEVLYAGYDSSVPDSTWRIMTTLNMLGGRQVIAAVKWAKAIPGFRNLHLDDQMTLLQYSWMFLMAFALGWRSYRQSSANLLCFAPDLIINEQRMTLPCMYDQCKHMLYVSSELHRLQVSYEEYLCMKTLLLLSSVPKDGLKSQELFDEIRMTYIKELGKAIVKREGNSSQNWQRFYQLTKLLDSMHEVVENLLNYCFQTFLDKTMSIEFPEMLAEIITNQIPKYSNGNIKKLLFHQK

CCCCC(=O)O[C@H]1CC[C@H]2[C@@H]3CCc4cc(O)ccc4[C@H]3CC[C@]12C
active: [4] 29.8 µM | [5] 18.8 µM | [19] 9.52 µM
not listed: [20]
inactive: all other assays above

CO[C@@]1(NC(=O)C2SC(=C(C(N)=O)C(=O)O)S2)C(=O)N2C(C(=O)O)=C(CSc3nnnn3C)CS[C@@H]21 (stereo not given in full)
not listed: [4] | [5]
inactive: all other assays above

C#C[C@]1(OC(C)=O)CC[C@H]2[C@@H]3CCC4=CC(=O)CC[C@@H]4[C@H]3CC[C@@]21C
active: [19] 2.13 µM
not listed: [7] | [18] | [20]
inactive: all other assays above

O=C(CO)[C@@H](O)[C@H](O)[C@@H](O)C(=O)O
not listed: [4] | [5] | [10] | [19]
inactive: all other assays above

C=C1/C(=C\C=C2/CCC[C@]3(C)[C@@H]([C@H](C)OCCC(C)(C)O)CC[C@@H]23)C[C@@H](O)C[C@@H]1O
active: [1] 11.9 µM
not listed: [14] | [18] | [19] | [20]
inactive: all other assays above

c1ccc2c(CCC3CCNCC3)c[nH]c2c1
not listed: [4] | [5] | [7]
inactive: all other assays above

CC(O)[C@@H]1NC(=O)[C@H](CCCCN)NC(=O)[C@@H](Cc2c[nH]c3ccccc23)NC(=O)[C@H](Cc2ccccc2)NC(=O)[C@@H](NC(=O)[C@H](N)Cc2ccccc2)CSSC[C@@H](C(=O)N[C@H](CO)[C@@H](C)O)NC1=O (stereo not given in full)
not listed: [5] | [7]
inactive: all other assays above

COc1cc2c(cc1OC)[C@@H](c1ccccc1)CN(C)CC2
not listed: [4] | [5]
inactive: all other assays above

N[C@@H](C(=O)N[C@@H]1C(=O)N2C(C(=O)O)=C(Cl)CC[C@H]12)c1ccccc1
not listed: [4] | [18] | [19]
inactive: all other assays above

NCCC[C@H](N)C(=O)O
not listed: [3] | [15] | [18] | [19] | [20]
inactive: all other assays above

COc1cc(C)c(/C=C/C(C)=C/C=C/C(C)=C/C(=O)O)c(C)c1C
active: [1] 29.8 µM
not listed: [3] | [4] | [19]
inactive: all other assays above

Cc1c(N)nc(C(CC(N)=O)NCC(N)C(N)=O)nc1C(=O)NC(C(=O)NC(C)C(O)C(C)C(=O)NC(C(=O)NCCc1nc(-c2nc(C(=O)NCCCN[C@@H](C)c3ccccc3)cs2)cs1)C(C)O)C(O[C@@H]1O[C@@H](CO)[C@@H](O)[C@H](O)[C@@H]1O[C@H]1O[C@H](CO)[C@@H](O)[C@H](OC(N)=O)[C@@H]1O)c1cnc[nH]1 (stereo not given in full)
active: [1] 0.15 µM
not listed: [3] | [5] | [15]
inactive: all other assays above

CC1CCC(NC(=O)N(CCCl)N=O)CC1 (stereo not given)
not listed: [2] | [11]
inactive: all other assays above

C=CCNC1=C2C[C@@H](C)C[C@H](OC)[C@H](O)[C@@H](C)/C=C(\C)[C@H](OC(N)=O)[C@@H](OC)/C=C\C=C(/C)C(=O)NC(=CC1=O)C2=O
active: [1] 0.168 µM
not listed: [4] | [5] | [13] | [19] | [20]
inactive: all other assays above

CNC(=O)[C@H](Cc1c[nH]c2ccccc12)NC(=O)[C@@H](CC(=O)NO)CC(C)C
not listed: [2] | [18] | [19]
inactive: all other assays above

CC1(C)S[C@@H]2[C@H](NC(=O)C(C(=O)Oc3ccc4c(c3)CCC4)c3ccccc3)C(=O)N2[C@H]1C(=O)O (stereo not given in full)
not listed: [2] | [5] | [18]
inactive: all other assays above

O=P(O)(O)OC(Cn1cncn1)(Cn1cncn1)c1ccc(F)cc1F
not listed: [3] | [7] | [14]
inactive: all other assays above

CCCCC(=O)OCC(=O)[C@]1(O)Cc2c(O)c3c(c(O)c2[C@@H](O[C@H]2C[C@H](NC(=O)C(F)(F)F)[C@H](O)[C@H](C)O2)C1)C(=O)c1c(OC)cccc1C3=O
active: [1] 4.22 µM | [2] 3.35 µM | [5] 1.19 µM | [18] 7.56 µM
not listed: [3] | [4] | [14] | [19] | [20]
inactive: all other assays above

COc1ccc(CNCC(O)COc2ccc3[nH]c(=O)ccc3c2)cc1OC (stereo not given)
not listed: [2]
inactive: all other assays above

NC(Cc1ccccc1)C(=O)O (stereo not given)
not listed: [2] | [7] | [15] | [18] | [19]
inactive: all other assays above

CCOc1ccc(N=C(C)Nc2ccc(OCC)cc2)cc1
not listed: [3] | [18] | [19]
inactive: all other assays above

CC(C)[C@@H]1CC[C@@H](C)C[C@H]1OC(=O)c1ccccc1O
not listed: [3] | [5] | [13] | [18] | [19]
inactive: all other assays above

OC[C@H]1O[C@@H](n2cnc3c2NC=NC[C@H]3O)C[C@@H]1O
not listed: [2] | [5]
inactive: all other assays above

O=C(NCCNCC(O)COc1ccc(O)cc1)N1CCOCC1 (stereo not given)
not listed: [3] | [4] | [20]
inactive: all other assays above

O=C(O)c1cc2ccccc2c(Cc2c(O)c(C(=O)O)cc3ccccc23)c1O
not listed: [3] | [5]
inactive: all other assays above

Cn1nnnc1SCC1=C(C(=O)O)N2C(=O)[C@@H](NC(=O)[C@H](O)c3ccccc3)[C@H]2SC1
not listed: [3] | [7]
inactive: all other assays above

NCCCC[C@H](NC(=O)[C@@H]1CCCN1C(=O)[C@@H]1CSSC[C@H](N)C(=O)N[C@@H](Cc2ccccc2)C(=O)N[C@@H](Cc2ccccc2)C(=O)N[C@@H](CCC(N)=O)C(=O)N[C@@H](CC(N)=O)C(=O)N1)C(=O)NCC(N)=O
not listed: [2]
inactive: all other assays above
